Records with an inconclusive call do not appear. Calls of active or inactive are those of the source. Unless noted, the call rests on the fitted dose curve.
How the values were obtained:
[1] = Nuclear factor erythroid 2-related factor 2/antioxidant responsive element (Nrf2/ARE) small molecule agonists: qHTS cell viability counter screen in human keratinocytes (AID 1919968; active means well fitted curve in the direction sought with a large enough effect in the repeat runs; an effect the other way counts as inactive or inconclusive; further: nearly all actives have a fitted effect of over 55% in size)
How it was run: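 Cells of the KeratinoSens line were plated at 1,500 per well and left for 5 h before compound transfer from DMSO stocks. After a 23 h incubation (37 C, 5% CO2), CellTiter-Fluor was added. Signal was taken as fluorescence intensity 1 h later.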

[2] = target: Gonadotropin-releasing hormone receptor (Homo sapiens) (UniProt P30968); test: Human gonadotropin-releasing hormone receptor (GnRHR) small molecule agonists, calcium flux assay in GnRHR-HEK293 cells (AID 1920063); further: nearly all actives have a fitted effect of over 35% in size
Gonadotropin-releasing hormone receptor (Homo sapiens), sequence (P30968 whole entry, looked up): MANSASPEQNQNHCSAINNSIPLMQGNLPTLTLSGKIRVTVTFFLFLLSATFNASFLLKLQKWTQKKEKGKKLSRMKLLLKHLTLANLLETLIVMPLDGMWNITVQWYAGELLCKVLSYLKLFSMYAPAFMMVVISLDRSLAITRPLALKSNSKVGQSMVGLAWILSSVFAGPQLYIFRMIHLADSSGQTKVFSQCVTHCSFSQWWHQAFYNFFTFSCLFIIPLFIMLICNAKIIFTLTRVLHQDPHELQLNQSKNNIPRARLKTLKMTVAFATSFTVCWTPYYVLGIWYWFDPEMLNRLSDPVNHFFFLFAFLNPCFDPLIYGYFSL
How it was run: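 Compounds dissolved in DMSO are pin-transferred onto dye-loaded GnRHR-HEK293 cells, which were seeded 18 h before at 37 C/5% CO2. Calcium signal is read as fluorescence intensity at 1 s intervals for 3 min.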

[3] = target: KiSS-1 receptor (Homo sapiens) (UniProt Q969F8); test: Human kisspeptin (KISS1R) small molecule agonists, calcium flux assay in KISS1R-HEK293 cells (AID 1920064; active means well fitted curve in the direction sought with a large enough effect in the repeat runs; an effect the other way counts as inactive or inconclusive)
KiSS-1 receptor (Homo sapiens), sequence (Q969F8 whole entry, looked up): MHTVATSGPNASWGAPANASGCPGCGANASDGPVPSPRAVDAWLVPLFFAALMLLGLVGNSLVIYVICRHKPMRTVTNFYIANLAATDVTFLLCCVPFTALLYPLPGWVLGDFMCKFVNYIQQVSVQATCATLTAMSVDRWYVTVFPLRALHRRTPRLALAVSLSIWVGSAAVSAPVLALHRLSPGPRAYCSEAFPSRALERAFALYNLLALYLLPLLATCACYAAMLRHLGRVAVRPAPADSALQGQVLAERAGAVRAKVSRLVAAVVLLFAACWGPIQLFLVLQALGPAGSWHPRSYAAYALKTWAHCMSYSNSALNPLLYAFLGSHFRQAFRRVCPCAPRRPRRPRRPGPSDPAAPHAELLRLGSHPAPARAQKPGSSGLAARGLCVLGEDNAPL
How it was run: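 Cell line: HEK293, stable human KISS1R. Dye loading 1 h at 37 C after 18 h culture. Read: kinetic fluorescence, 480/540 nm, 3 min at 1 s intervals.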

[4] = G protein-coupled receptor (GPCR) small molecule agonists, calcium flux assay: HEK293 wild type cell line counter screen (AID 1920065)
How it was run: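 Tox21 10K compounds, 15 concentrations each in triplicate, pin-transferred in DMSO onto dye-loaded cells; kinetic read at 480/540 nm for 3 min, 1 s intervals.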

[5] = p53 small molecule agonists, cell-based qHTS assay with human liver microsomes: qHTS cell viability counter screen (AID 1963579); further: nearly all actives have a fitted effect of over 45% in size
How it was run: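 Metabolically activated exposure: compounds, human liver microsomes and NADPH (0.5 mg/mL final apiece) were added to p53RE-bla cells seeded 5 h earlier, left 16 h at 37 C, and then assessed for viability by CellTiter-Glo luminescence.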

[6] = p53 small molecule agonists, cell-based qHTS assay with rat liver microsomes: qHTS cell viability counter screen (AID 1963580); further: nearly all actives have a fitted effect of over 45% in size
How it was run: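 Cytotoxicity counter screen: intracellular ATP read by CellTiter-Glo luminescence in the p53 reporter wells. HCT-116 p53RE-bla cells were treated for 16 h at 37 C alongside rat liver microsomes and NADPH, each 0.5 mg/mL final.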

[7] = target: 5-hydroxytryptamine receptor 2A (Homo sapiens) (UniProt P28223); test: 5-hydroxytryptamine receptor 2A (HTR2A) small molecule agonists, cell-based qHTS assay (AID 1963587); further: nearly all actives have a fitted effect of over 30% in size
5-hydroxytryptamine receptor 2A (Homo sapiens), sequence (P28223 whole entry, looked up): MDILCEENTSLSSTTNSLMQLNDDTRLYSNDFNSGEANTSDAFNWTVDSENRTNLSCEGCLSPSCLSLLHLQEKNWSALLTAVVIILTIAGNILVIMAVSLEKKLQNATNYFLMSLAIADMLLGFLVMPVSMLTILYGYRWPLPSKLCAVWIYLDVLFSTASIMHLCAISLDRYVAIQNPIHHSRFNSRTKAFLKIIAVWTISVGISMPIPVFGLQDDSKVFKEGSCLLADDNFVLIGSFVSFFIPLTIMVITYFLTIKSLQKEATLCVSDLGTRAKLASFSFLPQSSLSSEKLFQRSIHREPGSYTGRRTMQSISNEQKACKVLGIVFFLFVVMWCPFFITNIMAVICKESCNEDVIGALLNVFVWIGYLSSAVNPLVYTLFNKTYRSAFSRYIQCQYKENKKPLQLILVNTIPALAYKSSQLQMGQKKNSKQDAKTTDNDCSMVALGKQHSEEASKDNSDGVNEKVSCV
How it was run: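 Kinetic calcium-flux fluorescence (2 min, 1 sec intervals) after compound addition in agonist mode. HTR2A-CHO cells were cultured 18 h, then dye-loaded 1 h at 37 C.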

[8] = target: Muscarinic acetylcholine receptor M1 (Homo sapiens) (UniProt P11229); test: Cholinergic receptor muscarinic 1 (CHRM1) small molecule antagonists, cell-based qHTS assay (AID 1963588); further: nearly all actives have a fitted effect of over 40% in size; further: potency means the concentration at half of the fitted maximal effect
Muscarinic acetylcholine receptor M1 (Homo sapiens), sequence (P11229 whole entry, looked up): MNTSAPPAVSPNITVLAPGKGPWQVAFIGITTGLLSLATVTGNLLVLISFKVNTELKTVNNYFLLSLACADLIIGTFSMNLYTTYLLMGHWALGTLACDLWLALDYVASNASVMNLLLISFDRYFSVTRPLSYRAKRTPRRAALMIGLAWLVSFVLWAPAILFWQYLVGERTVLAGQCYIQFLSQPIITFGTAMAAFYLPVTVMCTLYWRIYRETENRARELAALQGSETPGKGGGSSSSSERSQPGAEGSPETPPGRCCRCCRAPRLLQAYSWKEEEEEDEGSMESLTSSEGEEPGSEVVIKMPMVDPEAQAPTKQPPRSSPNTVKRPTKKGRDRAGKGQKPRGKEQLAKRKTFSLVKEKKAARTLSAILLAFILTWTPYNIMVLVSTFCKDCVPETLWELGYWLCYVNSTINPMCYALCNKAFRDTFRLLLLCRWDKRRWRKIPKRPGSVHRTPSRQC
How it was run: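 Compounds were tested at 15 concentrations in three independent runs. Dye-loaded CHRM1-CHO cells were exposed 5 min at room temperature before stimulation by acetylcholine added at 50nM. Intracellular calcium was read kinetically on FDSS for 3 min.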

[9] = target: Muscarinic acetylcholine receptor M1 (Homo sapiens) (UniProt P11229); test: Cholinergic receptor muscarinic 1 (CHRM1) small molecule agonists, cell-based qHTS assay (AID 1963589); further: nearly all actives have a fitted effect of over 35% in size
How it was run: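 Homogeneous fluorescence calcium flux, agonist mode. Human M1-expressing CHO cells; compound dosed at 15 concentrations, three independent runs; signal sampled every 1 sec.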

[10] = cAMP Responsive Elements (CRE) small molecule agonists, cell-based qHTS assay (AID 1963590)
How it was run: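 HEK 293T cells stably bearing CRE-bla were plated at 2,000 cells per well and rested 18 h. Compounds, positive controls or DMSO were added for 3 h at 37 C. LiveBLAzer B/G substrate was then loaded for 2 h at room temperature.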

[11] = cAMP Responsive Elements (CRE) small molecule antagonists, cell-based qHTS assay (AID 1963591; active means well fitted inhibition curve with a large enough effect in the signal ratio in the repeat runs, not every such curve was filed as active; the % refers to the signal ratio)
How it was run: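 First, CRE-bla HEK293T cells settled 18 h at 37 C. Next, compound and 0.25 uM final NKH477 were applied for 3 h. Last, LiveBLAzer B/G substrate was loaded for 2 h at room temperature.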

[12] = target: Beta-2 adrenergic receptor (Homo sapiens) (UniProt P07550); test: Adrenergic beta2 receptor (ADRB2) small molecule antagonists, cell-based qHTS assay (AID 1963592); further: series mostly up to about 92 µM; nearly all actives have a fitted effect of over 50% in size
Beta-2 adrenergic receptor (Homo sapiens), sequence (P07550 whole entry, looked up): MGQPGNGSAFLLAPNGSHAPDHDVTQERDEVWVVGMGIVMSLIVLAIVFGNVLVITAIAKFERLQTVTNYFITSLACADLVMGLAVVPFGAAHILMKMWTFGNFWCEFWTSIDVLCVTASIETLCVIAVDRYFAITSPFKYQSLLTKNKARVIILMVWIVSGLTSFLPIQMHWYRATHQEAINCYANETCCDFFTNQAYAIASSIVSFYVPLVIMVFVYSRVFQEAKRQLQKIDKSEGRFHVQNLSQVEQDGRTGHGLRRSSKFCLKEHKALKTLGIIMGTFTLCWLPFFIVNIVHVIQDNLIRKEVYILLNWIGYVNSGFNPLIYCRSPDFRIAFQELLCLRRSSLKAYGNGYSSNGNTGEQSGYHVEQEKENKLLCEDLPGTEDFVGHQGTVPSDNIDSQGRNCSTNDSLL
How it was run: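 Assay format: CHO-ADRB2 cells, 18-20hr seeding at 37C/5% CO2, then compound plus 1nM isoproterenol agonist mix for 0.5hr RT. Homogeneous time-resolved fluorescence cAMP detection after 1hr, expressed as 665/615 nm ratio.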

[13] = target: Beta-2 adrenergic receptor (Homo sapiens) (UniProt P07550); test: Adrenergic beta2 receptor (ADRB2) small molecule agonists, cell-based qHTS assay (AID 1963593);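 further: CHO cells stably overexpressing human ADRB2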
How it was run: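 CHO cells stably over-expressing ADRB2 were plated overnight at 37C, then dosed with compounds plus a stimulation mix containing 100uM IBMX and 25uM Ro-20-1724 for 0.5hr at room temperature. cAMP was measured by HTRF competition, 1hr.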

[14] = target: D(2) dopamine receptor (Homo sapiens) (UniProt P14416); test: Dopamine D2 receptor (DRD2) small molecule agonists, cell-based qHTS assay (AID 1963594); further: nearly all actives have a fitted effect of over 35% in size
D(2) dopamine receptor (Homo sapiens), sequence (P14416 whole entry, looked up): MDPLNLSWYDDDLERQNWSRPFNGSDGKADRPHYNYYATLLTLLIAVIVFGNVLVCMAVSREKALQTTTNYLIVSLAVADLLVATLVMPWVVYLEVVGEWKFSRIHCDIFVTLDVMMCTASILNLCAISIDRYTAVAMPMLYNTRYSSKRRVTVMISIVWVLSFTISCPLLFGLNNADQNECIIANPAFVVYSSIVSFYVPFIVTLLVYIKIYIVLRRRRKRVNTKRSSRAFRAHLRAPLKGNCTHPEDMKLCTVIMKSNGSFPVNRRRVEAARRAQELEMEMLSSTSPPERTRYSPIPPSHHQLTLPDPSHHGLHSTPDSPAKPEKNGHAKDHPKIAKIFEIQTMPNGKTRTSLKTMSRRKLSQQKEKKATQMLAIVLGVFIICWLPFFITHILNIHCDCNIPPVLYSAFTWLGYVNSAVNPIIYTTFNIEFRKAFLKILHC
How it was run: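 cAMP accumulation in DRD2-HEK293 cells measured by HTRF after 1 h detection; compounds added 10 min before NKH477 (200nM […]) forskolin-analogue stimulation, 30 min at room temperature, with Ro20-1724 present at 0.1 mM final.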

[15] = target: D(2) dopamine receptor (Homo sapiens) (UniProt P14416); test: Dopamine D2 receptor (DRD2) small molecule antagonists, cell-based qHTS assay (AID 1963595; active means well fitted inhibition curve with a large enough effect in the signal ratio in the repeat runs, with a control signal flat; the % refers to the signal ratio)
How it was run: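 HEK293 cells stably expressing DRD2, preincubated with 0.1 mM Ro20-1724 and compounds 10 min, were stimulated with 200 nM NKH477 plus 12 nM quinpirole for 30 min at room temperature; cAMP measured by HTRF (665/620 nm).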

[16] = p53 small molecule agonists, cell-based qHTS assay: qHTS cell viability counter screen (AID 1963581); further: nearly all actives have a fitted effect of over 45% in size
How it was run: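 ATP content measured by luminescence in HCT-116 p53RE-bla cells treated 16 h at 37 C, same wells as the reporter screen.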

[17] = target: 5-hydroxytryptamine receptor 2A (Homo sapiens) (UniProt P28223); test: 5-hydroxytryptamine receptor 2A (HTR2A) small molecule antagonists, cell-based qHTS assay (AID 1963586); further: nearly all actives have a fitted effect of over 45% in size; further: potency means the concentration at half of the fitted maximal effect
How it was run: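 CHO cells stably expressing human HTR2A were plated for 18 h at 37 C, then loaded with calcium dye for 1 h. Compounds were preincubated 5 min at room temperature before DOI (4 nM solution) was added. Kinetic fluorescence was read for 3 min.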

[18] = p53 small molecule agonists, cell-based qHTS assay (AID 1963582; active means well fitted activation curve with a large enough effect in the signal ratio in the repeat runs, not every such curve was filed as active; the % refers to the signal ratio)
How it was run: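 16 h compound exposure (37 C) of p53 response element–bla cells, preceded by 5 h recovery at 37 C/5% CO2; read-out via LiveBLAzer B/G FRET substrate, 2 h RT, fluorescence intensity.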
On the % scale 0 is the no-effect control and ±100 the full control effect.

N=C(N)N1CCc2ccccc2C1
inactive: activity change, negative = cytotoxicity [1] 2.9% [at 8.39 µM] | activity change [2] 0.504% [at 5.22 µM, active compounds read high] | activation [3] -0.218% [at 6.97 µM] | activation [4] -0.314% [at 5.23 µM] | activity change, negative = cytotoxicity [5] -1.79% [at 5.99 µM] | activity change, negative = cytotoxicity [6] 0.465% [at 5.99 µM] | activation [7] -10.3% [at 7.02 µM] | activity, negative = inhibition [8] -1.92% [at 5.58 µM] | activation [9] 0.312% [at 6.97 µM] | activation [10] 0.166% [at 8.39 µM] | activity change, negative = inhibition [11] -2.28% [at 8.39 µM] | activity change, negative = inhibition [12] -8.55% [at 8.39 µM] | activation [13] 9.27% [at 8.39 µM] | activation [14] 22% [at 8.39 µM] | activity change, negative = inhibition [15] 16.9% [at 8.38 µM]

c1ccc(-c2nc[nH]c2-c2ccccc2)cc1
inactive: Potency [1] | Potency [2] | Potency [3] | Potency [4] | Potency [5] | Potency [6] | Potency [16] | Potency [7] | Potency [8] | Potency [10] | Potency [11] | Potency [12] | Potency [13] | Potency [15]
active: Potency [17] 3.65 µM

COc1cc(C(=O)OCCCN2CCCN(CCCOC(=O)c3cc(OC)c(OC)c(OC)c3)CC2)cc(OC)c1OC
inactive: Potency [1] | Potency [2] | Potency [3] | Potency [4] | Potency [5] | Potency [6] | Potency [18] | Potency [7] | Potency [9] | Potency [10] | Potency [12] | Potency [14] | Potency [15]
active: Potency [8] 7.29 µM

Cc1ccc(Nc2c(F)cccc2Cl)c(CC(=O)O)c1
inactive: Potency [1] | Potency [2] | Potency [3] | Potency [4] | Potency [5] | Potency [6] | Potency [16] | Potency [17] | Potency [7] | Potency [8] | Potency [9] | Potency [10] | Potency [11] | Potency [14] | Potency [15]

CC(C)Cn1cnc2c1c(=O)n(C)c(=O)n2C
inactive: Potency [1] | Potency [2] | Potency [3] | Potency [4] | Potency [5] | Potency [6] | Potency [16] | Potency [17] | Potency [7] | Potency [8] | Potency [9] | Potency [10] | Potency [12] | Potency [13] | Potency [15]

CCCCCCC[N+](CC)(CC)CCCCc1ccc(Cl)cc1
inactive: Potency [1] | Potency [2] | Potency [3] | Potency [4] | Potency [5] | Potency [6] | Potency [16] | Potency [17] | Potency [7] | Potency [9] | Potency [12] | Potency [15]

CC(C)O.CC(C)O.CCOC(=O)/C=C(\C)O.CCOC(=O)/C=C(\C)O.[Ti]
inactive: Potency [1] | Potency [2] | Potency [3] | Potency [4] | Potency [5] | Potency [6] | Potency [16] | Potency [17] | Potency [7] | Potency [8] | Potency [9] | Potency [10] | Potency [11] | Potency [12] | Potency [14] | Potency [15]

OC[C@H]1O[C@@H](n2cnc3c(=S)nc[nH]c32)[C@H](O)[C@@H]1O
inactive: Potency [1] | Potency [2] | Potency [3] | Potency [4] | Potency [5] | Potency [6] | Potency [17] | Potency [7] | Potency [8] | Potency [9] | Potency [10] | Potency [11] | Potency [13] | Potency [14] | Potency [15]
